{"source": "PubChem BioAssay AID1224864", "about": "(Chung Lab, Department of Pediatrics, Emory University, 2016)", "note": "The whole screen tested about 2,000 compounds, of which about 20 (1%) were called active. The sample holds actives, similar compounds and a random draw of the others, so the mix is not that of the screen. No rule for the calls is given here. Residues, ends and D or L forms follow the SMILES beside them. *: point of attachment. Boc = CC(C)(C)OC(=O)*"}
{"biological_target": "Cystic fibrosis transmembrane conductance regulator (Homo sapiens) (UniProt P13569)", "sequence (P13569 whole entry, looked up, stated change not applied)": "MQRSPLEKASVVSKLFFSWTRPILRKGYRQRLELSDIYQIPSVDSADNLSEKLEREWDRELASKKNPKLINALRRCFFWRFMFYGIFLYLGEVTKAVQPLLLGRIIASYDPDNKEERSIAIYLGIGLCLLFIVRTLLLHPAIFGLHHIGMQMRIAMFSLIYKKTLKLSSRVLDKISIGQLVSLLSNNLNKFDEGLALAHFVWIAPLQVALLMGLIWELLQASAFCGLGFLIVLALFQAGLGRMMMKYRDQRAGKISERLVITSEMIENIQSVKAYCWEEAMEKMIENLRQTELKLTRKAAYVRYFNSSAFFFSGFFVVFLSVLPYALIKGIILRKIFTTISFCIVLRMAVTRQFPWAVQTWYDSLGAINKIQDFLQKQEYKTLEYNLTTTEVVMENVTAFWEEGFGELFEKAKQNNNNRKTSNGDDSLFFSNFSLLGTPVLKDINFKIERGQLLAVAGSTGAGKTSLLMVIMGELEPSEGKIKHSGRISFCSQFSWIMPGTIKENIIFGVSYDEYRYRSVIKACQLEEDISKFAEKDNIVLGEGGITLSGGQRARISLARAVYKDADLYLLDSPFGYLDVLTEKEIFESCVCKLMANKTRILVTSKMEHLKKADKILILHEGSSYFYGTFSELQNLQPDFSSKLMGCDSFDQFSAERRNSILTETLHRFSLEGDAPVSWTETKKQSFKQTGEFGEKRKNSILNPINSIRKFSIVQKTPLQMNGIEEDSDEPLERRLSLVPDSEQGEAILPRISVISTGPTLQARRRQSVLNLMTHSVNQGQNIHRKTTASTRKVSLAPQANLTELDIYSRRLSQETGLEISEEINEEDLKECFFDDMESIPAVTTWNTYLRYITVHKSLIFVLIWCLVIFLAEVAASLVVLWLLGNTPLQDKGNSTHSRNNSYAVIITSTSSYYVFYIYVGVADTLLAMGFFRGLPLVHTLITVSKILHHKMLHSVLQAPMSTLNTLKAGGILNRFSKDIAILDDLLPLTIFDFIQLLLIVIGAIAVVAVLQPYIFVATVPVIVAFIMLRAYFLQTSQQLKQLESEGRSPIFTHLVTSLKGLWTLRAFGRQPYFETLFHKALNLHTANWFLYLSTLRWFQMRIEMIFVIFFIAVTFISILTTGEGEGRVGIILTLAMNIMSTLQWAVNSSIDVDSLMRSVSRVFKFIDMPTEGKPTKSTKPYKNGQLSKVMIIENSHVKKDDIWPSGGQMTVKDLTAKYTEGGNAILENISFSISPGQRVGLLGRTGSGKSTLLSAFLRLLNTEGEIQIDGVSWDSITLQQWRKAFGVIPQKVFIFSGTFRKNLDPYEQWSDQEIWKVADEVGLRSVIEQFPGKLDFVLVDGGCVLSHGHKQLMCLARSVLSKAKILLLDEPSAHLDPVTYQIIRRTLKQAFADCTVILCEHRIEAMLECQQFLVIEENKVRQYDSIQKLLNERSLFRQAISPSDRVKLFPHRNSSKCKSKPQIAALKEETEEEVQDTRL", "assay": "F508del-CFTR plasma membrane relocalization enhancers – imaging, HeLa, high-content microscopy, immunofluorescence, primary screen (AID 1224864);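 also: HeLa cells stably expressing F508del-CFTR stained with 3G11 antibody against NBD1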;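 as to plasma membrane CFTR intensity: mean immunofluorescence in a thin cell-margin band taken as plasma membrane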", "details": "PM immunofluorescence imaging, 24 h, at 10 µM, stronger effect = higher value, relative to vehicle wells set at 100; total CFTR intensity: measured here: total cellular F508del-CFTR signal", "units": {"total CFTR intensity": "%"}}
{"smiles": "CNC[C@H](O)c1cccc(O)c1", "plasma membrane CFTR intensity": "92% (inactive)", "total CFTR intensity": 96}
{"smiles": "Cc1cc(/C=N/O)c(C)n1-c1ccc(Br)cc1", "plasma membrane CFTR intensity": "78% (inactive)", "total CFTR intensity": 82}
{"smiles": "Cn1nc(-c2ccc(Cl)cc2)nc2c(=O)n(C)c(=O)nc1-2", "plasma membrane CFTR intensity": "84% (inactive)", "total CFTR intensity": 86}
{"smiles": "CN(C)c1cc(NC(=O)CN2CCOCC2)c2ccccc2n1", "plasma membrane CFTR intensity": "91% (inactive)", "total CFTR intensity": 88}
{"smiles": "CC(C)(C)c1csc(N/N=C/c2cccnc2)n1", "plasma membrane CFTR intensity": "93% (inactive)", "total CFTR intensity": 92}
{"smiles": "COc1ccc(C2c3c(n[nH]c3C)CC(C)(O)C2C(C)=O)cc1OC", "note": "(configuration not stated)", "plasma membrane CFTR intensity": "87% (inactive)", "total CFTR intensity": 86}
{"smiles": "CCOC(=O)C1C(=O)OC2(CCOC(C)(C)C2)C1C(=O)OCC", "note": "(configuration not stated)", "plasma membrane CFTR intensity": "90% (inactive)", "total CFTR intensity": 87}
{"smiles": "O=C(NNC(=O)c1cccs1)c1ccco1", "plasma membrane CFTR intensity": "93% (inactive)", "total CFTR intensity": 90}
{"smiles": "COc1ccc2c(c1OC)C(=O)NC(C)=C(C(=O)OC(C)(C)C)C2O", "note": "(configuration not stated)", "plasma membrane CFTR intensity": "87% (inactive)", "total CFTR intensity": 90}
{"smiles": "O=C(Cc1ccccc1)NNC(=O)Cc1ccccc1", "plasma membrane CFTR intensity": "74% (inactive)", "total CFTR intensity": 77}
{"smiles": "COc1cc2ccc(=O)oc2c(O)c1OCC=C(C)C", "plasma membrane CFTR intensity": "86% (inactive)", "total CFTR intensity": 92}
{"smiles": "CC1(C)O[C@@H]2C[C@H]3[C@@H]4CCC5=CC(=O)C=C[C@]5(C)[C@@]4(F)[C@@H](O)C[C@]3(C)[C@]2(C(=O)CO)O1", "plasma membrane CFTR intensity": "109% (inactive)", "total CFTR intensity": 114}
{"smiles": "CC(=O)SC1CC2=CC(=O)CCC2(C)C2CCC3(C)C(CCC34CCC(=O)O4)C12", "note": "(configuration not stated)", "plasma membrane CFTR intensity": "177% (active)", "total CFTR intensity": 233}
{"smiles": "NCc1ccccc1COc1ccccc1", "plasma membrane CFTR intensity": "81% (inactive)", "total CFTR intensity": 83}
{"smiles": "Cc1ccc2c(c1)c1c(n2C)C(=O)CCC1", "plasma membrane CFTR intensity": "76% (inactive)", "total CFTR intensity": 75}
{"smiles": "O=C(COc1ccccc1)N1CCN(c2ccccc2)CC1", "plasma membrane CFTR intensity": "88% (inactive)", "total CFTR intensity": 85}
{"smiles": "CCOc1ccc(C(=O)NC(C)C2COc3ccccc3O2)cc1", "note": "(configuration not stated)", "plasma membrane CFTR intensity": "82% (inactive)", "total CFTR intensity": 80}
{"smiles": "O=C(O)CCCN1C(=O)NC2NC(=O)NC21", "note": "(configuration not stated)", "plasma membrane CFTR intensity": "91% (inactive)", "total CFTR intensity": 95}
{"smiles": "Fc1ccc(C(c2ccc(F)cc2)N2CCN(C/C=C/c3ccccc3)CC2)cc1", "plasma membrane CFTR intensity": "99% (inactive)", "total CFTR intensity": 120}
{"smiles": "Cc1coc2cc3oc(=O)c(CCC(=O)O)c(C)c3cc12", "plasma membrane CFTR intensity": "105% (inactive)", "total CFTR intensity": 107}
{"smiles": "CC(=O)c1c(N)nc2n(c1=O)CCCCC2", "plasma membrane CFTR intensity": "80% (inactive)", "total CFTR intensity": 78}
{"smiles": "CC(=O)[C@H]1CC[C@H]2[C@@H]3CCC4=CC(=O)CC[C@]4(C)[C@H]3CC[C@]12C", "plasma membrane CFTR intensity": "81% (inactive)", "total CFTR intensity": 85}
{"smiles": "CCOC(=O)c1oc2cc(OCC(N)=O)ccc2c(=O)c1-c1ccc(OC)c(OC)c1", "plasma membrane CFTR intensity": "82% (inactive)", "total CFTR intensity": 82}
{"smiles": "COc1ccccc1Oc1c(C)oc2c(CN3CCN(CCO)CC3)c(O)ccc2c1=O", "plasma membrane CFTR intensity": "90% (inactive)", "total CFTR intensity": 89}
{"smiles": "O=C1CC(c2ccc(OCCCCCOc3ccc(C4CC(=O)NC4=O)cc3)cc2)C(=O)N1", "note": "(configuration not stated)", "plasma membrane CFTR intensity": "96% (inactive)", "total CFTR intensity": 95}
{"smiles": "COc1ccc(CNC(=O)c2cc3c(=O)n4ccccc4nc3n(Cc3cccnc3)c2=N)cc1", "plasma membrane CFTR intensity": "556% (inactive)", "total CFTR intensity": 561}
{"smiles": "COc1ccc(NC(=O)N2CCCCC2c2cccnc2)cc1", "note": "(configuration not stated)", "plasma membrane CFTR intensity": "84% (inactive)", "total CFTR intensity": 84}
{"smiles": "C#C[C@]1(O)CC[C@H]2[C@@H]3CCc4cc(OC5CCCC5)ccc4[C@H]3CC[C@@]21C", "plasma membrane CFTR intensity": "41% (inactive)", "total CFTR intensity": 30}
{"smiles": "CC(=O)N=c1sc(S(N)(=O)=O)nn1C", "plasma membrane CFTR intensity": "125% (active)", "total CFTR intensity": 144}
{"smiles": "CC(=O)Nc1nc(CCC(C)C)cc2c1c(=O)oc1ccccc12", "plasma membrane CFTR intensity": "77% (inactive)", "total CFTR intensity": 80}
{"smiles": "CC(C)(C)C(=O)NC(=S)NNC(=O)c1ccncc1", "plasma membrane CFTR intensity": "94% (inactive)", "total CFTR intensity": 90}
{"smiles": "CCOc1ccccc1OCCOc1ccc(F)cc1", "plasma membrane CFTR intensity": "86% (inactive)", "total CFTR intensity": 86}
{"smiles": "COc1ccc2c3c([nH]c2c1)C1(NCC3)C(=O)Nc2ccccc21", "note": "(configuration not stated)", "plasma membrane CFTR intensity": "85% (inactive)", "total CFTR intensity": 81}
{"smiles": "CC1=CC(C)(C)N2C(=O)C3(NCCc4c3[nH]c3ccccc43)c3cc(C)cc1c32", "note": "(configuration not stated)", "plasma membrane CFTR intensity": "108% (active)", "total CFTR intensity": 129}
{"smiles": "CC(NC(=O)c1ccc(OC2CCN(Cc3ccccn3)CC2)cc1)c1ccccc1", "note": "(configuration not stated)", "plasma membrane CFTR intensity": "73% (inactive)", "total CFTR intensity": 66}
{"smiles": "O=C(NC(Nc1ccccn1)C(Cl)(Cl)Cl)c1ccccc1", "note": "(configuration not stated)", "plasma membrane CFTR intensity": "84% (inactive)", "total CFTR intensity": 85}
{"smiles": "CC(C)OC(=O)C1C(=O)CC(C)(O)C(C(=O)OC(C)C)C1c1cccc(O)c1", "note": "(configuration not stated)", "plasma membrane CFTR intensity": "77% (inactive)", "total CFTR intensity": 78}
{"smiles": "O=C(CCC1CCCN(C(=O)c2ccsc2)C1)NCc1ccc(F)c(F)c1", "note": "(configuration not stated)", "plasma membrane CFTR intensity": "81% (inactive)", "total CFTR intensity": 83}
{"smiles": "CCc1cccc2c1NC1(CCCC1)CC2C", "note": "(configuration not stated)", "plasma membrane CFTR intensity": "74% (inactive)", "total CFTR intensity": 89}
{"smiles": "Cn1c2[n+](c3ccc(Cl)cc3c1=O)Cc1ccccc1-2", "plasma membrane CFTR intensity": "78% (inactive)", "total CFTR intensity": 85}
{"smiles": "O=c1nc2n(c3c1oc1ccccc13)Cc1ccccc1-2", "plasma membrane CFTR intensity": "131% (inactive)", "total CFTR intensity": 133}
{"smiles": "COC(=O)CN1CC(=O)N(c2ccccc2)C1=S", "plasma membrane CFTR intensity": "83% (inactive)", "total CFTR intensity": 81}
{"smiles": "COC(=O)c1cc(-c2ccc(C)o2)nc2ccccc12", "plasma membrane CFTR intensity": "96% (inactive)", "total CFTR intensity": 99}
{"smiles": "N#C/C(=C\\c1ccc(O)c(O)c1)C(=O)NCCCc1ccccc1", "plasma membrane CFTR intensity": "78% (inactive)", "total CFTR intensity": 83}
{"smiles": "COC(=O)c1ccccc1NC(=O)c1ccc(COc2ccc3c(c2)CCC3)cc1", "plasma membrane CFTR intensity": "84% (inactive)", "total CFTR intensity": 83}
{"smiles": "CC(=O)Nc1nnc(S(N)(=O)=O)s1", "plasma membrane CFTR intensity": "87% (inactive)", "total CFTR intensity": 89}
{"smiles": "CC(C)Cn1c(=S)[nH]c2cc(C(=O)O)ccc2c1=O", "plasma membrane CFTR intensity": "78% (inactive)", "total CFTR intensity": 81}
{"smiles": "CC(C)(C)OC(=O)N1CCCC1C(=O)NC(Cc1ccccc1)C(=O)O", "note": "(stereo not drawn) (Boc-Pro-Phe-OH; configuration not given here)", "plasma membrane CFTR intensity": "96% (inactive)", "total CFTR intensity": 102}
{"smiles": "COc1ccc2c(CC(=O)NCC3CCC(C(=O)O)CC3)cc(=O)oc2c1", "note": "(configuration not stated)", "plasma membrane CFTR intensity": "92% (inactive)", "total CFTR intensity": 94}
{"smiles": "COc1ccc2c(c1OC)C(=O)OC2C1c2c(cc3c(c2OC)OCO3)CCN1C", "note": "(configuration not stated)", "plasma membrane CFTR intensity": "138% (active)", "total CFTR intensity": 128}
{"smiles": "CCc1cc(=O)oc2cc(C)c(CN3CCCC(C)C3)c(O)c12", "note": "(configuration not stated)", "plasma membrane CFTR intensity": "88% (inactive)", "total CFTR intensity": 88}
